HP1b chromo inh: blocks HP1-beta chromodomain binding to methylated histone tails; P83916; AlphaScreen HP1-beta / biotin-H3K9me3 peptide binding; Potency, µM (doses to about 114 µM), for the others: at the top dose activity change, negative = inhibition, hits mostly inhibitors; actives 0.56% (n = 390,000); further: potency means the concentration at half of the fitted maximal effect; nearly all actives have a fitted effect of over 70% in size
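AlphaScreen: HP1-beta (50 nM) preformed 30 min with biotin-H3(1-18)K9me3 peptide (50 nM) in PBS pH 7.4, 0.01% Tween-20. Compound added for 30 min at RT, then streptavidin donor/nickel chelate acceptor beads (10 ug/mL) for 30 min.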
JMJD2A Tudor: blocks the human JMJD2A Tudor domain | O75164 | AlphaScreen JMJD2A-Tudor / H3K4me3 peptide binding | Potency, µM (top dose mostly 114 µM), inactives show at the top dose activity change, negative = inhibition, actives largely listed as inhibitors | actives 4.4% (n = 390,000) | AID 504339; further: potency means the concentration at half of the fitted maximal effect; on the % scale 0 is the no-effect control and ±100 the full control effect; nearly all actives have a fitted effect of over 50% in size
PI5P4K alpha inh: blocks human PI5P4K alpha kinase activity. P48426. max response, %. PI5P4Kalpha enzyme, ADP-Glo luminescence, 60 min; stronger effect = lower value. actives 1.2% (n = 330,000). AID 652105; active means max response of -50% or lower; inconclusive means between -30% and -50%; inactive means -30% or higher; further: value at the top dose of about 77 µM; on the % scale 0 is the no-effect control and ±100 the full control effect
Target sequence (P48426 whole entry, looked up): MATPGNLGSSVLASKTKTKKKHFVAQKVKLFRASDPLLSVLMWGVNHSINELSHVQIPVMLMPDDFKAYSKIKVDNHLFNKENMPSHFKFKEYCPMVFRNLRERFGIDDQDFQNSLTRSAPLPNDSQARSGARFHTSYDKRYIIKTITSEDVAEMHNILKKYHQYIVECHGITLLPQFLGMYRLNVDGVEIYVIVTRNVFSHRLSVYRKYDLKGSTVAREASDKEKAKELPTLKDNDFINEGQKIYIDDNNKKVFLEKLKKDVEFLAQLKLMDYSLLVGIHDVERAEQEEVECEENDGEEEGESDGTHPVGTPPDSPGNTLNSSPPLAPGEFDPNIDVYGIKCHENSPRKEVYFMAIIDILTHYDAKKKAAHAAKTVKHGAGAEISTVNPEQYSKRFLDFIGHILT
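PI5P4Kalpha ADP-Glo assay; 5 microM ATP final; 60 min RT reaction; HEPES pH 7.4/EGTA/CHAPS, 5% DMSO; controls lacking substrate or enzyme; luminescent end-point.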
L3MBTL1 block: L3MBTL1 (human) inhibition; Q9Y468; AlphaScreen L3MBTL1–H3K9me1 peptide binding; Potency, µM (titrated, usually from 57.1 µM), without a hit: at the top dose activity, negative = inhibition, most hits filed as inhibitors; actives 0.66% (n = 230,000); further: potency means the concentration at half of the fitted maximal effect; on the % scale 0 is the no-effect control and ±100 the full control effect; nearly all actives have a fitted effect of over 60% in size
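Read-out is AlphaScreen signal from streptavidin donor and nickel chelate acceptor beads (10 ug/mL final each) bridging L3MBTL1 (50 nM) and biotinylated K9-monomethylated H3(1-15) peptide (75 nM), after 30 min compound exposure at room temperature.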
G9a block: G9a (human) methyltransferase inhibition. G9a H3K9 monomethylation, AlphaScreen, 2 h. actives 8.8% (n = 350,000). Q96KQ7. Potency, µM (top dose mostly 102 µM), for the others: at the highest dose activity, negative = inhibition, usual class: inhibitors; further: potency means the concentration at half of the fitted maximal effect; on the % scale 0 is the no-effect control and ±100 the full control effect; nearly all actives have a fitted effect of over 75% in size
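G9a (20 nM) preincubated 15 min RT with compounds, then 500 nM biotinylated H3K9 peptide and 20 uM SAM added; 2 h RT reaction. Monomethyl-H3K9 product detected by AlphaScreen with anti-H3K9me1 antibody, streptavidin donor and anti-rabbit IgG acceptor beads.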
BAZ2B inh: blocks human BAZ2B; Q9UIF8; AlphaScreen BAZ2B-H3K14Ac peptide displacement; Potency, µM (highest dose often 114 µM), without a hit: at the highest dose activity change, negative = inhibition, most hits filed as inhibitors; actives 4.4% (n = 360,000); further: potency means the concentration at half of the fitted maximal effect; on the % scale 0 is the no-effect control and ±100 the full control effect; nearly all actives have a fitted effect of over 60% in size
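AlphaScreen luminescence quantifies BAZ2B engagement of H3K14Ac peptide; the protein and biotinylated peptide are both at 50 nM final, buffer PBS pH 7.4 with 0.01% Tween-20, all steps at room temperature.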
Numbers without * were called inactive; ? = inconclusive; · = no result given; [ ] = dose if it differs, or a comment. Hits are enriched below; roughly 11% of the tested compounds scored in any of these assays. Unless noted, the call rests on the fitted dose curve; in most records, active means well fitted inhibition curve with a large enough effect; inconclusive means small, poorly fitted or top-dose-only effect; inactive means no such curve, though single readings can be large or run the other way.

SMILES	HP1b chromo inh	JMJD2A Tudor	PI5P4K alpha inh	L3MBTL1 block	G9a block	BAZ2B inh
CCOc1ccc(S(=O)(=O)NCc2ccccn2)cc1NC(=O)c1ccccc1	15%	7.9µM*	4	-4%	-5%	-31%
COc1ccc(N2CCN(c3csc4ccc(Cl)cc4c3=O)CC2)cc1	-13%[57 µM]	?	·	·	-51%[59 µM]	50µM*
CCOC(=O)c1c(C)sc(-c2c(-c3cccc(Cl)c3)[nH]c3c2c(=O)n(C)c(=O)n3C)c1O	23%	?	·	·	?	?
Cc1ccccc1N1CCN(C(=S)c2ccc([N+](=O)[O-])cc2)CC1	?	?	-8	-27%	13µM*	?
CO[C@H]1OC2O[C@@]3(C)CC[C@H]4[C@H](C)CC[C@@H]([C@H]1C)[C@@]24OO3 (some centres undefined)	·	·	·	·	3%[59 µM]	·
Cc1ccc2nc3c(cc(C(=O)NCC4CCCO4)c(=N)n3CCCOC(C)C)c(=O)n2c1 (centres undefined)	-11%	?	·	7%	56µM*	0%
CC(C)[C@H](NC(=O)CNC(=O)OC(C)(C)C)C(=O)N[C@H](C=O)C(C)C	·	·	·	·	27%[59 µM]	·
Nc1ccc2nc(-c3cccc(-c4nc5ccc(N)cc5[nH]4)n3)[nH]c2c1	?	45µM*	?	·	11µM*	25µM*
CNCC(O)Cn1c2c(c3ccccc31)CCCC2 (centres undefined)	-5%	28µM*	10	-4%	50µM*	?
O=C(Oc1ccc(-c2cnc3ccccc3n2)cc1)c1cccc([N+](=O)[O-])c1	11%	-15%	-10	-2%	8.9µM*	7%
O=C1C(Cl)=C(NCCCO)C(=O)c2ccccc21	?	-30%	-4	·	28%[2.33 µM]	?
COc1ccc(CC(=O)NC(C)c2nnc(SCC(=O)Nc3ccccc3)n2C)cc1 (centres undefined)	35%	-4%	3	-5%	-5%	-24%
Oc1ccccc1C1=NN(c2ccccc2)C(c2ccc(F)cc2)C1 (centres undefined)	291%	220%	15	·	386%	140%
C#CCOCCOCCOCCNc1nc(N2CCN(C(=O)[C@H](CCC(=O)O)n3cc(C(N)Cc4ccc(O)cc4)nn3)CC2)nc(N2CCN(C(=O)[C@H](CCC(=O)O)n3cc(C(N)CC(C)C)nn3)CC2)n1 (some centres undefined)	-1%	32µM*	-15	-7%	?	50µM*
COc1ccc(/C=C\c2cc(OC)c(OC)cc2CC[N+](C)(C)C)cc1OC	2%	-24%	0	-8%	13µM*	-28%
Cc1cc(C)n2nc3nc(N4CCCCC4)nc(-c4ccco4)c3c2n1	-14%	?	-56*	-83%	4µM*	79µM*
CCCCn1c(=S)[nH]c2cc(S(=O)(=O)N3CCOCC3)ccc21	42%	?	-10	1%	·	·
CCOP(=O)(O)c1ccccc1OCCOCCOc1ccccc1P(=O)(O)OCC	27%	?	·	·	56µM*	?
Cc1nn(-c2ccccc2)c(N)c1N=O	27%	-14%	3	-1%	11%	-15%
Cc1cccc(CN(CC(=O)N/N=C/c2ccco2)S(=O)(=O)c2ccc(Cl)cc2)c1	?	79µM*	-23	·	?	50µM*
NC(CCCCCP(=O)(c1ccccc1)c1ccccc1)C(=O)O (centres undefined)	-1%	10µM*	-21	13%	?	-18%
COc1ccc(OC)c(CNc2ncnc3c2nc2n3CCCC2)c1	35%	-4%	·	·	-27%[59 µM]	-14%
O=[N+]([O-])c1ccc(/C=N\N2CCN(Cc3ccccc3Cl)CC2)cc1	·	·	9	·	·	·
CCCCCCCCCCC1=C(C)C(=O)C(OC)=C(OC)C1=O	·	·	·	·	5µM*	·
CCOC(=O)CSc1nc2cc3c(cc2c(=O)n1Cc1ccc(C(=O)NCCc2ccc(OC)c(OC)c2)cc1)OCO3	33%	-13%	·	·	7%[59 µM]	-3%
CCCn1c(SCC(=O)N2CC(=O)Nc3ccccc32)nc2ccccc21	9%	-20%	-2	1%	32µM*	8%
COc1ccccc1NC(=O)c1oc2ccccc2c1NC(=O)c1ccc(S(=O)(=O)N(C)C)cc1	45%	-7%	·	·	-27%[59 µM]	-1%
CC(=O)C1=C(C)NC2=C(C(=O)c3ccccc32)C1c1ccccc1 (centres undefined)	?	?	-2	·	?	?
COc1ccc(-c2nc(CS(=O)CC(=O)NCc3ccc(Cl)cc3)c(C)o2)cc1 (centres undefined)	6%	-26%	1	·	40µM*	-29%
CCN(CC)S(=O)(=O)c1ccc2c(c1)N(CC(=O)N1CCN(c3ccc(OC)cc3)CC1)C(=O)CO2	1%	-26%	·	·	-47%[59 µM]	-19%
